A number with no mark means an inactive call. Records with an inconclusive call do not appear. Activity calls are given as the source filed them. The call rests on the fitted dose curve; in most records, active means well fitted curve in the direction sought with a large enough effect in the repeat runs; inconclusive means weak or mixed curves; inactive means no such curve, though single readings can be large; an effect the other way counts as inactive or inconclusive.

Test [1] is described as follows: Caspase-3/7 induction in CHO-K1 cells by small molecules, qHTS assay (AID 1346980). Further: nearly all actives have a fitted effect of over 15% in size. Further: potency means the concentration at half of the fitted maximal effect. Put shortly:
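Wild-type CHO-K1 cells exposed to compounds for 17hr at 37 C, 5% CO2. Caspase-3/7 activity then measured by Caspase-Glo 3/7 luminescence after 30min at room temperature.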

The nature of test [2]: Caspase-3/7 induction in HepG2 cells by small molecules, qHTS cell viability counter screen (AID 1346981). Further: nearly all actives have a fitted effect of over 30% in size. Further: potency means the concentration at half of the fitted maximal effect. Put shortly: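 In this quantitative HTS counter screen, compounds delivered in DMSO were left on unmodified HepG2 cells for 16 hr at 37 C. Viability was then determined fluorometrically with CellTiter-Fluor, in parallel with caspase-3/7 induction in the same wells.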

Test [3] deals with Cytochrome P450 2C19 (Homo sapiens) (UniProt P33261). As to the kind of experiment: Cytochrome P450 Family 2 Subfamily C Member 19 (CYP2C19) small molecule antagonists: luciferase reporter qHTS assay (AID 1671197). Further: nearly all actives have a fitted effect of over 65% in size. Further: potency means the concentration at half of the fitted maximal effect. Put shortly:
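Light output is proportional to CYP2C19 activity: proluciferin substrate is converted to luciferin, then detected by a luciferin detection reagent that also stops the 1 h, 37C NADPH-driven reaction. Ketoconazole serves as positive control.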
(In a reporter assay the amount or activity of a reporter protein is the signal.)

The target in test [4] is Cytochrome P450 2C9 (Homo sapiens) (UniProt P11712). The test can be described thus: Cytochrome P450 Family 2 Subfamily C Member 9 (CYP2C9) small molecule antagonists: luciferase reporter qHTS assay (AID 1671198). Further: nearly all actives have a fitted effect of over 50% in size. Further: potency means the concentration at half of the fitted maximal effect. Put shortly: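 P450-Glo proluciferin substrate with CYP2C9 enzyme; 10 min RT preincubation, then NADPH regeneration 1 h at 37C; luciferin detection reagent 20 min RT, luminescence in relative luminescence units.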

Test [5] has as its target Cytochrome P450 1A2 (Homo sapiens) (UniProt P05177). As to the kind of experiment: Cytochrome P450 Family 1 Subfamily A Member 2 (CYP1A2) small molecule antagonists: luciferase reporter qHTS assay (AID 1671199). Further: nearly all actives have a fitted effect of over 50% in size. Further: potency means the concentration at half of the fitted maximal effect. Put shortly:
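Steps: enzyme-substrate mix dispensed; test compounds and furafylline control pinned in; 10 min room temperature; NADPH regeneration solution added, 1 h; reaction stopped with luciferin detection reagent; luminescence read after 20 min.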

Test [6] has as its target Nuclear receptor subfamily 1 group I member 2 (Homo sapiens) (UniProt O75469). The test can be described thus: Human pregnane X receptor (PXR) small molecule agonists, qHTS assay (AID 1346982). Further: nearly all actives have a fitted effect of over 35% in size. Further: potency means the concentration at half of the fitted maximal effect. Put shortly: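 Reporter HepG2 cells expressing PXR-Luc are cultured in charcoal-stripped FBS (5%), treated with compounds for 24 hr at 37 C, and assayed by ONE-Glo luminescence after 30 min at room temperature.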
In general terms: qHTS replaces the single test concentration by a dilution series.

Test [7] addresses Cytochrome P450 2D6 (Homo sapiens) (UniProt P10635). As to the kind of experiment: Cytochrome P450 Family 2 Subfamily D Member 6 (CYP2D6) small molecule antagonists: luciferase reporter qHTS assay (AID 1671196). Further: nearly all actives have a fitted effect of over 50% in size. Further: potency means the concentration at half of the fitted maximal effect. Put shortly:
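Test chemicals meet CYP2D6 plus proluciferin substrate (10 min, RT); NADPH regenerating solution then drives turnover for 1 h. Detection reagent halts the reaction; luminescence measured after 20 min.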

Test [8] deals with Nuclear receptor subfamily 1 group I member 2 (Rattus norvegicus) (UniProt Q9R1A7). As to the kind of experiment: Rat pregnane X receptor (rPXR) activation by small molecules, qHTS assay (AID 1346983). Further: potency means the concentration at half of the fitted maximal effect; nearly all actives have a fitted effect of over 20% in size. As to conditions: rPXR luciferase reporter cells, One-Glo luminescence, 24 h; max activation: hits give high values. Put shortly: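 Cell-based rPXR activation assay: rPXR cells, 2,000 per well, rested 5hr at 37 C, then exposed to compounds in DMSO for 24 hr at 37 C. Luciferase activity read by One-Glo luminescence after 30 min at room temperature.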

In test [9] the target is Nuclear receptor subfamily 1 group I member 2 (Homo sapiens) (UniProt O75469). The test can be described thus: CYP3A4 induction through human pregnane X receptor (PXR) by small molecules, qHTS assay (AID 1346984). Further: nearly all actives have a fitted effect of over 40% in size. Put shortly:
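Induction measured in HepG2-based DPX-2 cells co-expressing human PXR and a CYP3A4 promoter-driven luciferase. After a 24-hour compound exposure, cells received CYP3A4 luciferin substrate at 3uM final for 3 hours, and light output was then recorded.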

The target is the same in test [10]. As to the kind of experiment: Human pregnane X receptor (PXR) activation by small molecules, qHTS assay (AID 1346985). Further: potency means the concentration at half of the fitted maximal effect; nearly all actives have a fitted effect of over 40% in size. Put shortly: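 DPX-2 cells (HepG2 co-transfected with a PXR response element and a CYP3A4-promoter luciferase construct) were seeded at 2,000 per well, rested 5 hr at 37C, then exposed to DMSO-dissolved compounds for 24 hr. Activation was read as luciferase luminescence.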

Cytochrome P450 1A2 (Homo sapiens), sequence (P05177 whole entry, looked up): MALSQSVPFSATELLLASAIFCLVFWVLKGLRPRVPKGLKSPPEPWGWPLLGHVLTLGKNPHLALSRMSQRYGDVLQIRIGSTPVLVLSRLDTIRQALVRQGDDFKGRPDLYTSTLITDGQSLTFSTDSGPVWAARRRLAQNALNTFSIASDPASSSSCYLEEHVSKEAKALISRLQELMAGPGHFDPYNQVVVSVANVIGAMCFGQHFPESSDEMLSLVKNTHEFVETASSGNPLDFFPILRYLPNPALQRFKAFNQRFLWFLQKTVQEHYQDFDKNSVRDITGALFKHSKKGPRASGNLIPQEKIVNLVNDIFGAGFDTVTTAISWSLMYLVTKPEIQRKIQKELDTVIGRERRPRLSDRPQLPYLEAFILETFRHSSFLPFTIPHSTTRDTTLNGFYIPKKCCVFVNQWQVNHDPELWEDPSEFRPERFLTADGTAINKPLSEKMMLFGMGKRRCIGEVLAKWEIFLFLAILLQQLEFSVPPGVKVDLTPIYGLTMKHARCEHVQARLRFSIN
Cytochrome P450 2D6 (Homo sapiens), sequence (P10635 whole entry, looked up): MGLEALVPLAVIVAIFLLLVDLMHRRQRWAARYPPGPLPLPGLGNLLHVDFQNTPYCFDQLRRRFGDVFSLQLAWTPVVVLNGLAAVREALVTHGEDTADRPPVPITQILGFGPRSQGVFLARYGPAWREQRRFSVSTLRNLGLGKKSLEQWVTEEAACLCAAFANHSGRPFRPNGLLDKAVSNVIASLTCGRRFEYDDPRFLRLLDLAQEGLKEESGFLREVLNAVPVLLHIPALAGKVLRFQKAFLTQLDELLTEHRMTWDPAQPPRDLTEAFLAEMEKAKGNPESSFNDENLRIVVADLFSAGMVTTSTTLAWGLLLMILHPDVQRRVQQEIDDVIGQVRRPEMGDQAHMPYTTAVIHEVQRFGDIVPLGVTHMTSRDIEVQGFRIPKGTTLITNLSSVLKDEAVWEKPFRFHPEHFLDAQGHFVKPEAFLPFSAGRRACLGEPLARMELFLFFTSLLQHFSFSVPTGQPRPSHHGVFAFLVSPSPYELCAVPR
Nuclear receptor subfamily 1 group I member 2 (Homo sapiens), sequence (O75469 whole entry, looked up): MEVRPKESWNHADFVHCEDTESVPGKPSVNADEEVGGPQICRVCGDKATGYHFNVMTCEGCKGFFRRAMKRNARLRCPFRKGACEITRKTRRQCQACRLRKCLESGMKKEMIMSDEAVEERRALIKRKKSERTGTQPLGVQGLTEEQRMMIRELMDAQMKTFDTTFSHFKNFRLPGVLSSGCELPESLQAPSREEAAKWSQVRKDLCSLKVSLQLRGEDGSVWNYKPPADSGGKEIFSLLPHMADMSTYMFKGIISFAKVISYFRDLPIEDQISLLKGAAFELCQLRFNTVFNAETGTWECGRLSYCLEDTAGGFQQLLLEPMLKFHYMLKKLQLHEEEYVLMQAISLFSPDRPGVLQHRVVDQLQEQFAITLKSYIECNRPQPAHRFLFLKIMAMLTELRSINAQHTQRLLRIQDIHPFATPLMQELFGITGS
Cytochrome P450 2C19 (Homo sapiens), sequence (P33261 whole entry, looked up): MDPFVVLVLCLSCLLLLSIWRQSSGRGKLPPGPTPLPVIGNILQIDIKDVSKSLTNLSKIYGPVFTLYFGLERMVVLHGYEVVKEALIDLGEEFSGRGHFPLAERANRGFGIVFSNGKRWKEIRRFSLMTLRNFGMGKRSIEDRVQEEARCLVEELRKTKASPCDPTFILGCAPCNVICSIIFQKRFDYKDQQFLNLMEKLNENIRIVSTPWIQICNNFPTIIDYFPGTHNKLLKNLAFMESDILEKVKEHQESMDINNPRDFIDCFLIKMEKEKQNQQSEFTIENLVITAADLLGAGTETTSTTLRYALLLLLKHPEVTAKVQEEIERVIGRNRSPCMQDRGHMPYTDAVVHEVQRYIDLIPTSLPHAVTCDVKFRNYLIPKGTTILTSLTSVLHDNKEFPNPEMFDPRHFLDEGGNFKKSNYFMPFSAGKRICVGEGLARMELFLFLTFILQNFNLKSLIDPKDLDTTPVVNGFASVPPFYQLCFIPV
Cytochrome P450 2C9 (Homo sapiens), sequence (P11712 whole entry, looked up): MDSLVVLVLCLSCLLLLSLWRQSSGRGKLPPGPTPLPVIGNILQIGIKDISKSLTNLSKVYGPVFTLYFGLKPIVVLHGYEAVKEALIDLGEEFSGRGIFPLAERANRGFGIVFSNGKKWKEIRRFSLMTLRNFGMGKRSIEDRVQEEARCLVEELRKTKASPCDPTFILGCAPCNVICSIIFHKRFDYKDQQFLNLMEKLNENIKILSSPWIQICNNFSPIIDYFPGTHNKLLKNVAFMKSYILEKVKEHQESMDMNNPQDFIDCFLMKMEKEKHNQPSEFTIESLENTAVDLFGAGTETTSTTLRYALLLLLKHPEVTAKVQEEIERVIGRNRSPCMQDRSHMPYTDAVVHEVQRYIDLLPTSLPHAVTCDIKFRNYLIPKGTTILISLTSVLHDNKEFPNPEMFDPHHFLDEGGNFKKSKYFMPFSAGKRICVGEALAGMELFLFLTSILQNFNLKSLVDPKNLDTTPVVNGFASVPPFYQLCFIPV
Nuclear receptor subfamily 1 group I member 2 (Rattus norvegicus), sequence (Q9R1A7 whole entry, looked up): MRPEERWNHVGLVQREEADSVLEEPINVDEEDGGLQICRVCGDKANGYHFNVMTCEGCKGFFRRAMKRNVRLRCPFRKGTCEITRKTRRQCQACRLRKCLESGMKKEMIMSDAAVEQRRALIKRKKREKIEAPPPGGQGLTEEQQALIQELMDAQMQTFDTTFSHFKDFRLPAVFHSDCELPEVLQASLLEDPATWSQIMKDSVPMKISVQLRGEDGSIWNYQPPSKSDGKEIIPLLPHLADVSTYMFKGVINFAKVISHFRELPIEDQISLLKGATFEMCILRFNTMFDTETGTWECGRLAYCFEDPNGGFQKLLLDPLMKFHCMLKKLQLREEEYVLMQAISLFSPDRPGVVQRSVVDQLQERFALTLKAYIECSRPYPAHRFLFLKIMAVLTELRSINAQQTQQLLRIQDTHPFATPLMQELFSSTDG

For `C=Cc1ccc(O)c(OC)c1`, the Potency entry in [1] and in test [2] was “inactive” throughout. Besides, the figures for the Potency in test [3], in test [4] and in test [5] were 79.6 µM (active), 31.7 µM (active) and 35.6 µM (active), respectively.

Consider `O=C1CCC/C=C\CCCCCCCCCC1`, for which the Potency result in [1], in test [7] and in [3] was “inactive” throughout. In [6], the Potency is 30.6 µM (active).

In the case of `c1ccc(-c2ccc(C(c3ccccc3)n3ccnc3)cc2)cc1` (stereo not drawn), the Potency entry in test [1] was “inactive”. Besides, the Potency is 23.7 µM (active) in [6]; 1.55 µM (active) in test [7]; 0.617 µM (active) in test [3]; 0.219 µM (active) in [4]; 5.49 µM (active) in [5].

As to `CCCCCCCCCCCCCCCCCCNC(=O)OC1CCN(C(=O)OC[C@H](COC(=O)N(Cc2cccc[n+]2CC)C(=O)c2ccccc2OC)OC)CC1`, the Potency result in test [1], in test [6] and in test [5] was “inactive” in each case. The Potency is 27.5 µM (active) in [7], 43.6 µM (active) in test [3] and 30.9 µM (active) in test [4].

As to `CC(C)=NNC(N)=S`, the Potency result in test [1], in [2] and in [4] was “inactive” in each case. The Potency in test [5] is 71 µM (active).

Regarding `CCCC(=O)c1cc(O)c(O)cc1O`, the Potency entry in test [1] is “inactive”. The Potency was 40.9 µM (active) in [2]; 51.7 µM (active) in [7]; 20 µM (active) in test [3]; 26.7 µM (active) in test [4]; 37.7 µM (active) in [5].

Consider `Cc1ccc(Cl)c(N)c1Cl`, for which the Potency entry in [1], in [2], in test [3] and in test [4] was “inactive” throughout.

Regarding `O=c1[nH]cccc1O`, the Potency entry in test [1], in [2], in [6], in [3] and in test [5] was “inactive” throughout.

As for `C=C1C(CCl)(CCl)C2(Cl)C(Cl)C(Cl)C1(Cl)C2(Cl)Cl` (stereo not drawn), the Potency in test [1] was 48 µM (active); in test [6] it was 8.53 µM (active); in test [8], 11.2 µM (active); in [10], 15.8 µM (active); in test [7], 44.3 µM (active); in test [3] it was 1.76 µM (active). Moreover, in [4], the Potency is 15.7 µM (active). Further, the Potency entry in [9] is “inactive”.

As for `CC(C)(C)c1ccc(OC2CCCCC2O)cc1` (stereo not drawn), the Potency entry in test [1] and in test [2] was “inactive” throughout. In addition, the Potency in test [6] is 27.3 µM (active); in test [3], 31.7 µM (active); in [4], 35.6 µM (active); in test [5], 35.6 µM (active).

For `CCN(CC)c1ccc(C=O)cc1`, the Potency entry in test [1], in test [2], in test [7] and in test [4] was “inactive” each time. The Potency was 15.9 µM (active) in test [3] and 5.64 µM (active) in [5].

Turning to `CCCCCc1ccc(O)cc1`, the Potency entry in test [1] and in test [2] was “inactive” each time. Also, the Potency in test [3] is 22.4 µM (active); in test [4], 63.3 µM (active); in [5] it was 63.3 µM (active).

With `S=C1NC=NC2N=CNC12` (stereo not drawn), the Potency entry in test [1] and in test [2] was “inactive” each time. The Potency in test [6] is 21.7 µM (active); in [3] it was 25.2 µM (active); in test [4], 39.9 µM (active); in [5], 71 µM (active).

`O=C1OC(=O)c2cc(-c3ccc4c(c3)C(=O)OC4=O)ccc21`: the Potency entry in test [1], in test [2], in test [7] and in test [4] was “inactive” in each case. Further, the Potency in test [3] is 8.94 µM (active); in test [5], 35.6 µM (active).

Consider `Nc1c(Br)cc([N+](=O)[O-])cc1Br`, for which the Potency entry in test [1], in test [2], in test [7] and in [4] was “inactive” throughout. For the same compound, the Potency is 79.6 µM (active) in [3] and 1.78 µM (active) in test [5].

As to `CSc1nnc(C(C)(C)C)c(=O)[nH]1`, the Potency entry in [1], in [2], in [6], in test [3] and in test [5] was “inactive” throughout. Further, the Potency in test [4] is 35.6 µM (active).

As to `COc1ccc(OC)c(N=Nc2c(O)ccc3ccccc23)c1`, the Potency result in test [1] is “inactive”. Further, the Potency in test [2] is 27.3 µM (active); in test [6], 9.69 µM (active); in [3], 10 µM (active); in test [4] it was 6.33 µM (active); in test [5] it was 0.894 µM (active).

For `Nc1ccc(Oc2cccc(Oc3ccc(N)cc3)c2)cc1`, the Potency result in test [1], in [2], in test [6] and in test [5] was “inactive” each time. Besides, the Potency is 11.2 µM (active) in test [3] and 6.33 µM (active) in [4].

With `Cc1cc(Br)ccc1NC(=O)CCl`, the Potency entry in test [1] was “inactive”. For the same compound, the Potency in test [2] is 61.1 µM (active); in test [6], 3.44 µM (active); in test [3] it was 79.6 µM (active); in test [4], 39.9 µM (active); in test [5], 11.2 µM (active).

`CCOc1ccc([N+](=O)[O-])cc1`: the Potency result in test [1] and in [6] was “inactive” in each case. Further, the Potency in [7] is 80.9 µM (active); in test [3], 8.09 µM (active); in [4], 16.1 µM (active); in test [5], 32.2 µM (active).

Take `CC(C)(C)C1=CC(=O)C(C(C)(C)C)=CC1=O`: the Potency entry in test [1] and in test [2] was “inactive” throughout. Moreover, the Potency in test [6] is 18.8 µM (active); in test [3], 6.92 µM (active); in [4], 15.5 µM (active); in test [5], 17.4 µM (active).

On to `CC1CCC(C(C)(C)O)CC1` (stereo not drawn), for which the Potency result in test [1], in [2], in test [6], in test [3], in [4] and in test [5] was “inactive” each time.

For `O=C(Nc1ccccc1)c1cc(Cl)ccc1O`, in test [1], the Potency entry is “inactive”. The Potency is 15.4 µM (active) in [6]; 39.9 µM (active) in test [7]; 35.6 µM (active) in [3]; 17.8 µM (active) in [4]; 12.6 µM (active) in [5].

For the compound `Cc1ccc2sc3cccc(C)c3c2c1`, the Potency entry in [1], in test [2], in [6], in test [3] and in [4] was “inactive” in each case. Further, the Potency in [5] was 2.52 µM (active).

For `Cc1ccc(S(=O)(=O)C(I)I)cc1`, the Potency was 12.2 µM (active) in test [1]; 54.5 µM (active) in test [2]; 19.3 µM (active) in test [6]; 1.59 µM (active) in test [3]; 1.12 µM (active) in test [4]; 31.7 µM (active) in [5].

These data come from PubChem BioAssay (Tox21).
